# In ChEMBL document CHEMBL5606458, “ASAP - ZIKV NS2B-NS3 protease fluorescence single point” (2024):
# About 160 (5.9%) of roughly 2,700 compounds showed an effect of 50% or more. Shown is part of a subset that was picked to be rich in strong results.
# Target: Nonstructural protein 3 (Zika virus) (UniProt A0A024AXB9)
# Sequence (A0A024AXB9 as listed by the source): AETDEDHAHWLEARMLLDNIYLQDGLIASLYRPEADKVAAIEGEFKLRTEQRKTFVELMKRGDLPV
smiles,measurement,setting,value
CC(C)(C)OC(=O)Cn1ccnc(N2CC[C@@H](CO)C2)c1=O,inhibition,"PRVABC59, Concentration 49.5 uM, Number of replicates 2.0, Standard deviation 1.325865675699347 %",11.6%
same,inhibition,"PRVABC59, Concentration 99.01 uM, Number of replicates 2.0, Standard deviation 1.7656333109073532 %",22.2%
same,inhibition,"PRVABC59, Concentration 198.0 uM, Number of replicates 2.0, Standard deviation 1.622873505631253 %",37.1%
O=C(O)c1cc(Cl)ccc1NS(=O)(=O)c1ccc(Br)cc1,inhibition,"PRVABC59, Concentration 49.5 uM, Number of replicates 2.0, Standard deviation 0.7950601733582335 %",7.77%
same,inhibition,"PRVABC59, Concentration 99.01 uM, Number of replicates 2.0, Standard deviation 0.4216229111618842 %",14.7%
same,inhibition,"PRVABC59, Concentration 198.0 uM, Number of replicates 2.0, Standard deviation 0.3312742292956271 %",24.5%
CCn1ccnc(N2CC[C@H](c3ccc(C#N)cc3)C2)c1=O,inhibition,"PRVABC59, Concentration 49.5 uM, Number of replicates 2.0, Standard deviation 3.318813799365356 %",8.78%
same,inhibition,"PRVABC59, Concentration 99.01 uM, Number of replicates 2.0, Standard deviation 2.601162551030959 %",17.7%
same,inhibition,"PRVABC59, Concentration 198.0 uM, Number of replicates 2.0, Standard deviation 2.251403725502818 %",31.6%
CCn1ccnc(N2CC[C@H](C3CCOCC3)C2)c1=O,inhibition,"PRVABC59, Concentration 50.0 uM, Number of replicates 2.0, Standard deviation 1.8994947363510455 %",7.04%
same,inhibition,"PRVABC59, Concentration 100.0 uM, Number of replicates 2.0, Standard deviation 0.728011618047951 %",14.4%
same,inhibition,"PRVABC59, Concentration 200.0 uM, Number of replicates 2.0, Standard deviation 0.3716947428915149 %",27.3%
N[C@H]1C[C@H](CNC(=O)[C@@H](NC(=O)OCc2ccccc2)c2ccc(OCc3ccccc3)cc2)C1,inhibition,"PRVABC59, Concentration 49.5 uM, Number of replicates 2.0, Standard deviation 3.7963377615811797 %",3.96%
same,inhibition,"PRVABC59, Concentration 99.01 uM, Number of replicates 2.0, Standard deviation 2.5827561793492815 %",42.9%
same,inhibition,"PRVABC59, Concentration 198.0 uM, Number of replicates 2.0, Standard deviation 1.1643103990361166 %",82.5%
O=Cc1ccc(N2CCC(C(=O)N3C[C@@H]4C[C@H](C3)c3cccc(=O)n3C4)CC2)cc1,inhibition,"PRVABC59, Concentration 50.0 uM, Number of replicates 1.0",21.2%
CC(C)Oc1cc(COc2cccnc2F)nc(N2CCNCC2)n1,inhibition,"PRVABC59, Concentration 49.5 uM, Number of replicates 2.0, Standard deviation 2.4105168451759336 %",4.13%
same,inhibition,"PRVABC59, Concentration 99.01 uM, Number of replicates 2.0, Standard deviation 2.7698794201931607 %",16.6%
same,inhibition,"PRVABC59, Concentration 198.0 uM, Number of replicates 2.0, Standard deviation 3.834837221821941 %",38.4%
COc1cc(C(=O)Nc2cnc3ccccc3c2)nc(N2CCNCC2)n1,inhibition,"PRVABC59, Concentration 49.5 uM, Number of replicates 2.0, Standard deviation 31.670721297793175 %",46.6%
same,inhibition,"PRVABC59, Concentration 99.01 uM, Number of replicates 2.0, Standard deviation 1.978331259427643 %",52.6%
same,inhibition,"PRVABC59, Concentration 198.0 uM, Number of replicates 2.0, Standard deviation 3.25586764970173 %",44.4%
COc1cc(COc2cncc3ccccc23)nc(N2CCNCC2)n1,inhibition,"PRVABC59, Concentration 49.5 uM, Number of replicates 2.0, Standard deviation 3.6633197788698872 %",18.2%
same,inhibition,"PRVABC59, Concentration 99.01 uM, Number of replicates 2.0, Standard deviation 8.620902514901289 %",33.6%
same,inhibition,"PRVABC59, Concentration 198.0 uM, Number of replicates 2.0, Standard deviation 2.631600667850739 %",48.9%
COC(=O)c1cncc(OCc2cc(OC)nc(N3CCNCC3)n2)c1,inhibition,"PRVABC59, Concentration 49.5 uM, Number of replicates 2.0, Standard deviation 0.44537620063304795 %",8.58%
same,inhibition,"PRVABC59, Concentration 99.01 uM, Number of replicates 2.0, Standard deviation 1.920430256118165 %",19.8%
same,inhibition,"PRVABC59, Concentration 198.0 uM, Number of replicates 2.0, Standard deviation 1.464841031153957 %",42.9%
CCCC[C@H](NC(C)=O)C(=O)N[C@H](C(=O)NCc1ccc(C(N)=O)cc1)c1ccc(OCc2ccccc2)cc1,inhibition,"PRVABC59, Concentration 49.5 uM, Number of replicates 2.0, Standard deviation 2.8803277655268693 %",26.6%
same,inhibition,"PRVABC59, Concentration 99.01 uM, Number of replicates 2.0, Standard deviation 0.054514419737930774 %",98.6%
same,inhibition,"PRVABC59, Concentration 198.0 uM, Number of replicates 2.0, Standard deviation 0.07632018763310308 %",99.1%
CCCCCC(=O)N[C@H](C(=O)NCc1cccc(CN)c1)C1CCCCC1,inhibition,"PRVABC59, Concentration 49.5 uM, Number of replicates 2.0, Standard deviation 0.08302069360936502 %",-2.7%
same,inhibition,"PRVABC59, Concentration 99.01 uM, Number of replicates 2.0, Standard deviation 0.655862366837183 %",-1.9%
same,inhibition,"PRVABC59, Concentration 198.0 uM, Number of replicates 2.0, Standard deviation 0.31962821211509684 %",41.3%
CCCC[C@H](NC(C)=O)C(=O)N[C@H](C(=O)Nc1ccc(C(N)=O)cc1)c1ccc(OCc2ccccc2)cc1,inhibition,"PRVABC59, Concentration 49.5 uM, Number of replicates 2.0, Standard deviation 1.0117053428289626 %",-1.83%
same,inhibition,"PRVABC59, Concentration 99.01 uM, Number of replicates 2.0, Standard deviation 0.9364545471831264 %",1.23%
same,inhibition,"PRVABC59, Concentration 198.0 uM, Number of replicates 2.0, Standard deviation 0.5455676889131452 %",17.7%
CCCC[C@H](NC(C)=O)C(=O)N[C@@H](C(=O)NCc1ccc(C(N)=O)cc1)c1ccc(OCc2ccccc2)cc1,inhibition,"PRVABC59, Concentration 49.5 uM, Number of replicates 2.0, Standard deviation 1.682765526064386 %",-0.555%
same,inhibition,"PRVABC59, Concentration 99.01 uM, Number of replicates 2.0, Standard deviation 1.8317792493099265 %",2.22%
same,inhibition,"PRVABC59, Concentration 198.0 uM, Number of replicates 2.0, Standard deviation 1.8535860287294632 %",8.29%
CCCC[C@H](NC(C)=O)C(=O)N[C@H](C(=O)NCc1ccc(CN)cc1)c1ccccc1,inhibition,"PRVABC59, Concentration 49.5 uM, Number of replicates 2.0, Standard deviation 2.0326302034025616 %",1.09%
same,inhibition,"PRVABC59, Concentration 99.01 uM, Number of replicates 2.0, Standard deviation 38.99982941752366 %",27.9%
same,inhibition,"PRVABC59, Concentration 198.0 uM, Number of replicates 2.0, Standard deviation 3.137845684278008 %",79.1%
CCCC[C@H](NC(C)=O)C(=O)N[C@H](C(=O)NCc1ccc(CN)cc1)c1ccc(OCc2ccccc2)cc1,inhibition,"PRVABC59, Concentration 49.5 uM, Number of replicates 2.0, Standard deviation 3.0246149725930045 %",4.96%
same,inhibition,"PRVABC59, Concentration 99.01 uM, Number of replicates 2.0, Standard deviation 5.4426160865401085 %",91.7%
same,inhibition,"PRVABC59, Concentration 198.0 uM, Number of replicates 2.0, Standard deviation 0.23672907001683724 %",97.8%
COc1ccc2nc(C(F)(F)F)nc(N3CCN(c4ccc(N)nc4)CC3)c2c1,inhibition,"PRVABC59, Concentration 49.5 uM, Number of replicates 2.0, Standard deviation 0.8584962379889504 %",14.4%
same,inhibition,"PRVABC59, Concentration 99.01 uM, Number of replicates 2.0, Standard deviation 2.1800251715639205 %",28%
same,inhibition,"PRVABC59, Concentration 198.0 uM, Number of replicates 2.0, Standard deviation 1.6255789961308644 %",43.6%
CC(C)(CO)CN1CC[C@H](c2c[nH]c3ccccc23)C1,inhibition,"PRVABC59, Concentration 49.5 uM, Number of replicates 2.0, Standard deviation 3.1209329969075563 %",6.14%
same,inhibition,"PRVABC59, Concentration 99.01 uM, Number of replicates 2.0, Standard deviation 4.254828207009483 %",11.2%
same,inhibition,"PRVABC59, Concentration 198.0 uM, Number of replicates 2.0, Standard deviation 3.604090306895346 %",18.1%
COC[C@@H](C)CNC(=O)c1cc(Cl)ccc1NS(=O)(=O)c1ccc(Oc2ccccc2Cl)cc1,inhibition,"PRVABC59, Concentration 49.5 uM, Number of replicates 2.0, Standard deviation 0.1936300399043851 %",40.8%
same,inhibition,"PRVABC59, Concentration 99.01 uM, Number of replicates 2.0, Standard deviation 0.11978876131329876 %",39.9%
same,inhibition,"PRVABC59, Concentration 198.0 uM, Number of replicates 2.0, Standard deviation 0.12799289825703533 %",17.9%
O=C(O)c1cc(Cl)ccc1NS(=O)(=O)c1ccc(Oc2ccccc2Cl)cc1,inhibition,"PRVABC59, Concentration 15.0 uM, Number of replicates 2.0, Standard deviation 1.019095961302742 %",25.6%
same,inhibition,"PRVABC59, Concentration 49.5 uM, Number of replicates 2.0, Standard deviation 0.595671862422896 %",67%
same,inhibition,"PRVABC59, Concentration 99.01 uM, Number of replicates 2.0, Standard deviation 0.9962463002636517 %",72.9%
same,inhibition,"PRVABC59, Concentration 198.0 uM, Number of replicates 2.0, Standard deviation 0.4898259529465772 %",64.4%
CC(C)CNC(=O)c1cc(Cl)ccc1NS(=O)(=O)c1ccc(Oc2ccccc2Cl)cc1,inhibition,"PRVABC59, Concentration 49.5 uM, Number of replicates 2.0, Standard deviation 0.3286348250544809 %",58.6%
same,inhibition,"PRVABC59, Concentration 99.01 uM, Number of replicates 2.0, Standard deviation 0.058762822067828895 %",54.7%
same,inhibition,"PRVABC59, Concentration 198.0 uM, Number of replicates 2.0, Standard deviation 2.167677830824169 %",37.6%
O=C(NCC1CC1)c1cc(Cl)ccc1NS(=O)(=O)c1ccc(Oc2ccccc2Cl)cc1,inhibition,"PRVABC59, Concentration 49.5 uM, Number of replicates 2.0, Standard deviation 1.3484995448740613 %",43%
same,inhibition,"PRVABC59, Concentration 99.01 uM, Number of replicates 2.0, Standard deviation 16.06152873020096 %",40.6%
same,inhibition,"PRVABC59, Concentration 198.0 uM, Number of replicates 2.0, Standard deviation 0.4375207024201935 %",45.6%
Cc1ccc(CNC(=O)c2cc(Cl)ccc2NS(=O)(=O)c2ccc(Oc3ccccc3Cl)cc2)s1,inhibition,"PRVABC59, Concentration 49.5 uM, Number of replicates 2.0, Standard deviation 0.2822395742136887 %",41.1%
same,inhibition,"PRVABC59, Concentration 99.01 uM, Number of replicates 2.0, Standard deviation 0.310134718781715 %",25.2%
same,inhibition,"PRVABC59, Concentration 198.0 uM, Number of replicates 2.0, Standard deviation 2.1364830937799217 %",-9.71%
NCc1cccc(NC(=O)[C@@H](NC(=O)OCc2ccccc2)C2CCCCC2)c1,inhibition,"PRVABC59, Concentration 49.5 uM, Number of replicates 2.0, Standard deviation 3.670746053577507 %",0.383%
same,inhibition,"PRVABC59, Concentration 99.01 uM, Number of replicates 2.0, Standard deviation 4.852210894307134 %",19.8%
same,inhibition,"PRVABC59, Concentration 198.0 uM, Number of replicates 2.0, Standard deviation 0.07712401232790286 %",99.4%
NCc1cccc(NC(=O)[C@H]2Cc3ccccc3N2C(=O)OCc2ccccc2)c1,inhibition,"PRVABC59, Concentration 49.5 uM, Number of replicates 2.0, Standard deviation 1.3458327451813832 %",-2.12%
same,inhibition,"PRVABC59, Concentration 99.01 uM, Number of replicates 2.0, Standard deviation 2.0252321038631718 %",4.14%
same,inhibition,"PRVABC59, Concentration 198.0 uM, Number of replicates 2.0, Standard deviation 4.242354762898987 %",47.3%
CCn1ccnc(N[C@@H](Cc2c[nH]c3ccccc23)C(N)=O)c1=O,inhibition,"PRVABC59, Concentration 49.5 uM, Number of replicates 2.0, Standard deviation 1.4026673489298387 %",18.1%
same,inhibition,"PRVABC59, Concentration 99.01 uM, Number of replicates 2.0, Standard deviation 0.19191044848514063 %",31.5%
same,inhibition,"PRVABC59, Concentration 198.0 uM, Number of replicates 2.0, Standard deviation 0.4743186100928729 %",43.7%
